Screening data (PubChem BioAssay)
A selection: hits, their analogues and other compounds. The true share with any hit is near 1%.
SNCA expr inh = inhibitors of alpha-synuclein (SNCA) gene expression; Potency, µM (titrated, usually from 57.2 µM), for the others: at the top dose activity change, negative = inhibition, hits mostly inhibitors; HEK-293 SNCA-luciferase knock-in, luminescence, 24 h; actives 0.17% (n = 140,000);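 note: potency is the fitted concentration of half-maximal effect; plate controls were DMSO cells for no effect and cell-free wells for full effect; nearly all actives have a fitted effect of over 45% in size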
SNCA viab count = cell viability loss counter-screen. Potency, µM (highest dose often 57.1 µM), for inactives: top-dose activity change, negative = cytotoxicity, most hits filed as cytotoxic. actives 0.12% (n = 150,000). AID 1671193. HEK-293-SNCA-luc viability, GF-AFC fluorescence, 24 h;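 note: potency is the fitted concentration of half-maximal effect; 0% = DMSO-treated cells and -100% = medium-only wells without cells; nearly all actives have a fitted effect of over 30% in size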
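Cytotoxicity counterscreen: after 24 h compound treatment of genome-edited SNCA-luciferase HEK-293 cells, live-cell protease substrate GF-AFC read by fluorescence after 30 min; activity scaled between DMSO (0%) and medium-only (-100%), curves Hill-fitted.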
GPT2 inh = GPT2 alanine aminotransferase inhibition; Q8TD30; Recombinant GPT2, coupled pyruvate oxidase/HRP Amplex Red fluorescence; Potency, µM (highest dose often 57.7 µM), for the others: at the highest dose activity change, negative = inhibition, hits mostly inhibitors; actives 0.25% (n = 100,000); AID 1671188; note: potency is the fitted concentration of half-maximal effect; nearly all actives have a fitted effect of over 60% in size
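Inhibition is scored from Amplex Red fluorescence generated when pyruvate oxidase and HRP act on pyruvate released by GPT2. Reactions contain 10ng/uL enzyme, 250uM a-KG and 2mM L-alanine and run 30 min at room temperature.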
IP6K1 inh = inhibitors of human IP6K1. Q92551. IP6K1 kinase, ADP-Glo luminescence, 2 h; stronger effect = lower value. activity change, % (series mostly up to about 58 µM). actives 0.81% (n = 140,000). AID 1645851; in the data active = activity change below about -25%
Target sequence (Q92551 whole entry, looked up): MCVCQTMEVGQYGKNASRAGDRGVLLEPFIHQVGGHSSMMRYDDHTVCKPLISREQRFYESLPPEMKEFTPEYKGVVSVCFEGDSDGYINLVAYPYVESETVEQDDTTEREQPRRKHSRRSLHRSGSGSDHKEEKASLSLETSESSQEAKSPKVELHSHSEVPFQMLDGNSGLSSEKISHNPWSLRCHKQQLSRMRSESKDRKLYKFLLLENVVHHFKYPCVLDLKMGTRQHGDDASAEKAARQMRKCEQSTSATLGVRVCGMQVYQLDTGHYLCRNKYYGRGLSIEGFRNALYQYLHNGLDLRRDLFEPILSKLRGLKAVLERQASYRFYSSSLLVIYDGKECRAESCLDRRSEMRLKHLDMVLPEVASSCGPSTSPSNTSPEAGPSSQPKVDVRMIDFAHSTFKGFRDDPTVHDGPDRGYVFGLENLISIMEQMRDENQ
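ADP-Glo luminescence measures ADP made by human IP6K1 during a 2 h RT reaction with ATP/IP6 (mix at 1.3 mM/130 uM); top library doses 57.5 and 19.1 uM final.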
IP6K1 conf = confirmation of human IP6K1 inhibitors; actives 13% (n = 1,200); Potency, µM (top dose mostly 49 µM), inactives show top-dose activity change, negative = inhibition, most hits filed as inhibitors; shares compounds with IP6K1 inh; recombinant IP6K1 kinase, ADP-Glo luminescence, 2 h; note: potency is the fitted concentration of half-maximal effect; nearly all actives have a fitted effect of over 65% in size
Active calls of the source: *; i = inactive; ? = inconclusive; . = not tested or not shown; ! = a repeat was not active; [ ] = another dose, or the depositor's remark. Unless noted, calls come from the whole dose curve; as a rule, active = well fitted curve in the direction sought with a large enough effect; inconclusive = small, poorly fitted or top-dose-only effect, or another doubt; inactive = no such curve, though single readings can be large; an effect the other way counts as inactive or inconclusive. Unless noted, % is set by controls: 0 for no effect and ±100 for the full control effect.

SMILES | SNCA expr inh | SNCA viab count | GPT2 inh | IP6K1 inh | IP6K1 conf
CCOC(=O)c1c(C)n(-c2ccccc2)c2ccc(OC(=O)c3ccccc3NC(=O)C(C)C)cc12 | ? | ? | . | -13.2 | .
O=C(O)c1cc(O)c2cccc(O)c2c1O[C@@H]1O[C@H](CO)[C@@H](O)[C@H](O)[C@H]1O | . | -4.1% | ? | -37.0* | ?
O=C(NCCCN1CCCCCC1)c1ccc2c(c1)sc1nc(-c3ccccc3)cn12 | -35.3% | ? | . | -50.3* | ?
O=C(NCCCc1ccccc1)c1ccc2nnc(-c3ccc(Cl)cc3)n2c1 | 0.7% | 3.0% | -0.7% | 15.6 | .
Cc1cc(C)cc(OC(=O)c2snnc2C)c1 | -5.1% | 2.9% | . | -35.0* | -11.7%
CN(C)c1cc(=O)c2ccnc(-c3cccc(CO)c3)c2o1 | -20.4%[87.6 µM] | -2.2%[87.6 µM] | i | -25.3* | -2.9%[92.2 µM]
COC1=C(c2ccc(F)cc2)C(=O)N(Cc2ccccc2)C1 | . | . | . | 10.8 | .
NC(=O)N/N=C/c1ccc([N+](=O)[O-])o1 | -10.3%[25.6 µM] | -3.8%[23.9 µM] | 31.6µM*! | -50.0*! | -1.1%[92.2 µM]
COc1ccc(OC(=O)c2nc(SCc3ccc(F)cc3)ncc2Cl)cc1 | -7.6% | 3.0% | . | -19.0 | .
CN(C)c1ccc(CN2CCC(c3nc4ccncc4[nH]3)C2)cc1 (configuration not stated) | 23.4%[87.6 µM] | -9.4%[87.6 µM] | -26.3% | 12.4 | .
CCOC(=O)c1cccc(NC(=O)N2CC[C@@H](CC(=O)Nc3nccs3)[C@@H](CC)C2)c1 | -11.7% | 4.0% | i | -35.3* | ?
O=C1COc2ccc(-c3ccoc3)nc2CN1Cc1ccc(C(F)(F)F)cc1 | -20.1%[87.6 µM] | -10.2%[87.6 µM] | i | -28.7* | ?
CN(C)CC(=O)N1Cc2ccccc2CC2(CCN(CC3CCNCC3)C2)C1 (configuration not stated) | -5.0% | 0.6% | i | -26.8* | ?
CCn1nccc1C(=O)N1CCc2nc3cc(-c4ccccc4Cl)[nH]n3c(=O)c2C1 | ? | 0.9% | i | 0.0 | .
COc1ccc(NC(=O)CSc2n[nH]c(-c3ccccc3)n2)cc1Cl | ? | -9.0% | . | -22.6 | .
O=C1Nc2nc(-c3c(O)cccc3OCC3CC3)cc([C@@H]3CCCNC3)c2CO1 | . | ? | i | -10.7 | -16.8%
CSc1ccc(-c2cccc(CN3CCC(NC(=O)Nc4ccccc4)CC3)c2)cc1 | . | . | . | 13.4 | .
COc1ccccc1Nc1ccnc(N2CCCC(C(=O)NCc3ccc(Cl)cc3)C2)n1 (configuration not stated) | ? | -8.5%[12.5 µM] | i | 2.5 | .
CC(=O)Nc1ccc(NC(=O)c2c(-c3ccccc3)noc2C)cc1 | -2.0% | -8.7% | . | 13.2 | .
COc1cccc(C(=O)N2CCC(c3nc(C4CCOC4)no3)CC2)c1 (configuration not stated) | 2.8% | 7.2% | i[11.5 µM] | -36.9* | -13.0%
CCN(CC)c1ccc(C(=C2C=CC(=[N+](CC)CC)C=C2)c2cc(S(=O)(=O)O)ccc2S(=O)(=O)[O-])cc1 | -7.7%[25.6 µM] | -25.7%[23.9 µM] | i | -50.6* | ?
COc1cccc(C2c3c(oc4ccc(C)cc4c3=O)C(=O)N2CCCN2CCOCC2)c1OC (configuration not stated) | -5.7% | -3.4% | . | -25.1* | -2.1%
COc1ccc(NC(=O)c2cc(-c3ccc[nH]3)n[nH]2)cc1OC | -16.4% | -25.3% | i | -2.1 | .
O=C(OCc1ccccc1)N1CCOCC12CCN(Cc1ccc(O)cc1)CC2 | -22.0%[87.6 µM] | -1.7%[87.6 µM] | i | -4.3 | .
Cc1cc(C)cc(Nc2ncnc3c2nc2n3CCCC2)c1 | 51.5% | 1.3% | . | -31.7* | -19.3%
O=C(NC1CCN(C(=O)c2ccc(-c3cccs3)cc2)CC1)c1ccccn1 | 10.4% | ? | i | -7.7 | .
COC(=O)N1CCN(c2nccc(Nc3ccccc3F)n2)CC1 | 61.9%[87.6 µM] | ? | 1.2%[88.5 µM] | 4.6 | .
O=C(Cc1ccc(C(F)(F)F)cc1)NC1CCN(Cc2cccc(-c3cccs3)c2)CC1 | -9.2% | -8.6%[12.5 µM] | i | 9.5 | .
